Growth data for 26 molecules are collected here from PubChem BioAssay (NCI).

The panel holds about 83,000 compounds, 20% with a hit somewhere; the sample as a whole holds those more often.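 Negative percent growth values reflect cell death: -40 means 40% of the cells present at the start died, and -100 means all died.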 Unmarked numbers belong to inactive results. Active and inactive are the calls of the source. Rule for the calls: active = growth percent below 10; inactive = the rest.

Holding throughout (assay): NCI-60 one-dose screen, 48 h (100 = growth as untreated, 0 = no growth, -100 = all killed)
Conditions in all cases: 10 µM unless noted

The subject of assay [1] is NCI-H23 lung.
The test system of assay [2] is NCI-H226 lung.
Assay [3] concerns NCI-H322M lung.
The test system of assay [4] is HOP-62 NSCLC.
Assay [5] deals with NCI-H460 lung.
The test system of assay [6] is HOP-92 NSCLC.
Assay [7] concerns NCI-H522 lung.
Assay [8] relates to A549/ATCC NSCLC.
In assay [9] the test system is 786-0 renal.
For assay [10], the system named is COLO 205 colon.

As for `COc1ccc(-c2c(N)n[nH]c2-c2cc(OC)c3c(c2)OCCO3)cc1`, the growth in assay [1] was 87.6%; in assay [2], 93.3%; in assay [3], 107%; in [4], 78.3%; in assay [5] it was 83%; in [6] it was 87.6%. Besides, the growth in [7] was 12.5%; in assay [8], 56%; in assay [9] it was 88.9%; in assay [10], 66.8%.
For `OB(O)c1cccc(-c2nc3ccc4[nH]ncc4c3c3c2CCCC3)c1F`, the growth in assay [1] is 59%; in [2] it was 37.9%; in [3], 48.1%; in [4], 29.3%; in assay [5], 22.2%; in [6], 27.1%. Besides, the growth in assay [7] is 26.9%; in [8] it was 47.9%; in assay [9] it was 34.8%; in assay [10], 38.7%.
Take `CNc1ccc(Br)c2c1C(=O)c1ccccc1C2=O`: the growth in assay [1] was 98.3%; in assay [2], 104%; in assay [3] it was 110%; in [4], 107%; in [5], 105%; in [6], 80.6%. Also, the growth was 98% in assay [7], 110% in assay [8], 96.7% in [9] and 132% in assay [10].
Take `O=C(Nc1cccc(-n2cc(-c3ccncc3)c(-c3ccc(Cl)c(O)c3)n2)c1)c1ccccc1`: the growth in assay [1] is 90.8%; in assay [2], 89.6%; in [3], 89.2%; in assay [4] it was 46.7%; in assay [5], 48.7%; in assay [6], 3.59% (active). Also, the growth in assay [7] was 42.3%; in [8], 52.6%; in [9] it was 76.1%; in [10] it was 100%.
Turning to `COc1ccc(S(=O)(=O)NCCCNc2nccc(-n3ccc4cccnc43)n2)cc1`, the growth in assay [1] is 102%; in [2], 89.9%; in assay [3], 87.7%; in [4], 109%; in assay [5] it was 98.7%; in assay [6], 81.4%. The growth in assay [7] was 84.3%; in assay [8] it was 83%; in assay [9] it was 97.6%; in assay [10], 113%.
On to `N/C(=N\S(=O)(=O)c1ccccc1)Nc1nc2ccccc2s1`, for which the growth in [1] is 87.9%; in assay [2] it was 76.7%; in [3] it was 91.1%; in [4], 86.3%; in [5], 107%; in [6] it was 76.2%. In addition, the growth is 73.2% in [7], 95.9% in [8], 95.4% in assay [9] and 96.4% in assay [10].
For `CCCN=C1NC(=O)/C(=C/c2nc(-c3ccc(OC)cc3)n3ccccc23)S1`, the growth is 77.9% in [1]; 84.6% in assay [2]; 82.5% in [3]; 98.8% in assay [4]; 37.4% in assay [5]; 106% in [6]. Also, the growth is 88.1% in assay [7], 73.3% in assay [8], 58.5% in assay [9] and 109% in [10].
Consider `Cc1cc(N)n(S(=O)(=O)c2oc(-c3ccccc3)nc2C#N)n1`, for which the growth was 90.3% in [1]; 89.6% in assay [2]; 98.4% in [3]; 95% in assay [4]; 106% in assay [5]; 91.5% in assay [6]. The growth is 24.4% in assay [7], 95.3% in assay [8], 90.1% in [9] and -34% (active) in assay [10].
Turning to `C=C1C(=O)O[C@H]2[C@H]1CC/C(Cn1cc(CNC(=O)Cc3cn(C(=O)c4ccc(Cl)cc4)c4ccc(OC)cc34)nn1)=C\CC[C@@]1(C)O[C@@H]21`, the growth in [1] is 19.7%; in assay [2] it was 70.9%; in assay [3] it was 88.3%; in assay [4], 78.6%; in [5] it was 88.5%; in assay [6], -65.8% (active). The growth is -50.7% (active) in assay [7], 68.4% in [8], -82.7% (active) in [9] and -74% (active) in assay [10].
As to `CO[C@H]1NC(=O)N(S(=O)(=O)c2ccc(Cl)cc2)[C@@H]1OC`, the growth in [1] was 107%; in [2], 131%; in assay [3], 111%; in [4], 93.1%; in assay [5], 110%; in assay [6], 114%. Besides, the growth was 105% in [7], 98.2% in assay [8], 103% in [9] and 108% in assay [10].
With `O=[N+]([O-])c1ccc(C(c2ccccc2)c2ccccc2)cc1`, the growth in assay [1] is 89.6%; in assay [2], 100%; in [3], 78%; in assay [4], 102%; in assay [5] it was 94%; in [6] it was 85.9%. The growth was 87% in [7], 91.5% in [8], 99.4% in [9] and 92.6% in assay [10].
With `CN(C)CCCN(c1nc(C(Cl)(Cl)Cl)ns1)c1nc(C(Cl)(Cl)Cl)ns1`, the growth in assay [1] was 58.9%; in assay [2] it was 53.9%; in [3], 65.5%; in assay [4] it was 48.4%; in assay [5], 8.42% (active); in assay [6] it was -0.62% (active). Besides, the growth in assay [7] was 39.4%; in assay [8], 37.5%; in [9] it was 42.4%; in assay [10] it was 10.2%.
For `CN1CCN(Cc2ccc(NC(=O)c3cncc(C#Cc4cnc(N)c5cnccc45)c3)cc2C(F)(F)F)CC1`, the growth was 4.51% (active) in [1]; -28.4% (active) in [2]; 13% in assay [3]; -23.7% (active) in assay [4]; -9.5% (active) in [5]; -58.6% (active) in assay [6]. For the same molecule, the growth in [7] is 10.8%; in assay [8], 20%; in assay [9] it was 23.1%; in assay [10] it was -20.2% (active).
With `O=C1C2(c3ccccc3)C(c3ccccc3)=C(c3ccccc3)C1(c1ccccc1)C1CC=CC12` (stereo not given), the growth in assay [1] was 75.9%; in assay [2], 74%; in [3], 84.7%; in assay [4], 102%; in [5] it was 84.4%; in assay [6], 1.51% (active). Further, the growth was 71.3% in assay [7], 78.3% in [8], 85.9% in assay [9] and 112% in assay [10].
On to `CCOC(=O)c1ccc2c(c1)nc(-c1ccc(OCc3ccccc3)c(OC)c1)n2-c1cc(C(C)(C)C)[nH]n1`, for which the growth in assay [1] is 88.1%; in [2], 91.6%; in assay [3] it was 92.8%; in assay [4], 91.4%; in [5], 74.9%; in assay [6] it was 93.5%. For the same molecule, the growth is 67.8% in [7], 59.3% in assay [8], 98.7% in assay [9] and 67.4% in assay [10].
Take `COc1ccc(/C=C2\Oc3cc(OCCCN4CCCC4)ccc3C2=O)c(OC)c1`: the growth is 87.9% in assay [1]; 96.4% in [2]; 94.6% in [3]; 101% in [4]; 23.5% in assay [5]; 83.8% in assay [6]. Besides, the growth is 75% in [7], 80.5% in assay [8], 89.4% in [9] and 92.8% in [10].
As for `COc1ccc(-c2nc(N3CCCC3=O)sc2Br)cc1OC`, the growth was 95.7% in assay [1]; 93.8% in assay [2]; 96.6% in assay [3]; 103% in assay [4]; 108% in assay [5]; 113% in assay [6]. Moreover, the growth was 89.1% in [7], 96.8% in [8], 97.5% in assay [9] and 112% in [10].
As for `Cc1ccc(S(=O)(=O)NCCNc2cc(-c3cn(C(C)(C)C)nc3-c3cccc(O)c3)ccn2)cc1`, the growth in assay [1] was 74.7%; in assay [2] it was 61.8%; in assay [3], 82.2%; in [4], 93.3%; in [5] it was 60.8%; in assay [6], 75.1%. Also, the growth in assay [7] is 68.1%; in assay [8], 70.6%; in assay [9], 68.5%; in assay [10], 18.1%.
On to `O=S(=O)(CC(O)(c1ccccc1)c1ccccc1)CC(O)(c1ccccc1)c1ccccc1`, for which the growth in assay [1] was 88.3%; in assay [2], 84.1%; in assay [3] it was 59.3%; in [4] it was 68.8%; in [5] it was 77.6%; in [6], 86.7%. Further, the growth was 108% in [7], 94.1% in assay [8], 90.2% in assay [9] and 90.2% in assay [10].
Regarding `O=C(Nc1ccc2c(c1)OCCO2)C(=O)c1c[nH]c2ccccc12`, the growth in [1] is 24.5%; in [2] it was 82.7%; in [3], 54.3%; in assay [4], 42.9%; in assay [5], 8.62% (active); in assay [6] it was 1.01% (active). Further, the growth in assay [7] is -40.4% (active); in assay [8] it was 47.7%; in assay [9], 59.7%; in assay [10] it was 10.2%.
`COc1ccc(NC(=O)c2c(Nc3ccc(OC)cc3OC)n[nH]c2N)c(OC)c1`: the growth in assay [1] is 91.7%; in assay [2], 89.9%; in assay [3], 87.7%; in assay [4], 94.3%; in [5], 107%; in assay [6], 74.1%. The growth in [7] was 79.3%; in [8] it was 96.8%; in assay [9] it was 107%; in assay [10], 100%.
In the case of `COc1ccc(C2CC(c3ccc(OC)cc3OC)=NN2c2ccc(S(N)(=O)=O)cc2)cc1` (stereo not given), the growth in assay [1] was 90.7%; in [2], 101%; in assay [3], 94.4%; in assay [4], 119%; in assay [5], 87.3%; in [6], 77.7%. Also, the growth was 63.7% in assay [7], 59% in [8], 99.3% in [9] and 112% in [10].
Regarding `COc1ccc(Nc2[nH]n3c(=O)cc(-c4ccccc4)nc3c2C(=O)Nc2ccc(C)cc2)c(OC)c1`, the growth in [1] is 88.7%; in assay [2], 87.4%; in assay [3], 81.5%; in assay [4], 80.3%; in assay [5], 111%; in [6] it was 68.9%. Moreover, the growth is 78.2% in assay [7], 88.7% in [8], 92.7% in assay [9] and 98% in assay [10].
Turning to `CCC1=CCC[C@@]2(C)CCC[C@@]3(C)CCCC(C)(C)[C@]1([O-])[O+]32`, the growth in assay [1] is 99.7%; in assay [2], 102%; in assay [3] it was 116%; in assay [4], 104%; in assay [5], 109%; in assay [6], 87.8%. Also, the growth was 93.9% in assay [7], 103% in assay [8], 97.9% in assay [9] and 112% in assay [10].
Regarding `c1ccc(Nc2nc(Nc3ccccc3)nc(Nc3ccccc3)n2)cc1`, the growth in assay [1] is 86.5%; in assay [2], 89%; in [3], 57.3%; in assay [4], 90.6%; in assay [5] it was 78%; in [6] it was 60.9%. The growth in [7] is 84.5%; in [8], 79.9%; in assay [9], 100%; in assay [10] it was 76.1%.
Turning to `CC1=NC2=CC=CC3=NC(C(Cl)(Cl)Cl)=NC(=N1)N23`, the growth is 59.9% in assay [1]; 83.5% in [2]; 92.5% in assay [3]; 96.2% in [4]; 69.1% in assay [5]; 118% in assay [6]. Moreover, the growth was 54.9% in [7], 80% in assay [8], 88.7% in assay [9] and 88.9% in [10].
